HCMV antiviral – qHTS Assay for inhibitors of the human cytomegalovirus (HCMV); HFF cells, HCMV-luciferase reporter, 72 h; hits give low values; activity change, negative = inhibition, % at 57.5 µM; actives 4.5% (n = 410,000); AID 1259415, 2018; in the data active = activity change below about -60%; inconclusive = no clear call, values can overlap the other calls; inactive = above about -39%
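After 16 h attachment at 37C, HFF cells received test compound and HCMV-luciferase (1 PFU/cell); reporter luminescence read 72 h later, data normalized against buffer-only and known inhibitor Salinomycin.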
VACV Venus inh – qHTS for Stage-Specific Inhibitors of Vaccinia Orthopoxvirus: Venus Reporter Primary qHTS | Vaccinia virus Venus reporter expression, fluorescence | Potency, µM (doses to about 36.5 µM), actives largely listed as inhibitors | actives 0.46% (n = 330,000) | AID 720580, 2013; calls by dose curve; tested in A549 cells; also: nearly all actives have a fitted effect of over 30% in size
FMDV antiviral – High Throughput Screening for Foot and Mouth Disease Virus Antivirals. actives 1.2% (n = 410,000). Potency, µM (highest dose often 57.9 µM), actives largely listed as inhibitors. FMDV antiviral cell-based qHTS; calls by dose curve; tested in HEK293T cells; also: read-out not given here; nearly all actives have a fitted effect of over 45% in size
Giardia FBPA inh – qHTS Assay for Inhibitors of Fructose-1,6-bisphosphate Aldolase from Giardia Lamblia; A8B2U2; actives 0.71% (n = 290,000); purified Giardia FBPA; AID 2451, 2010; Potency, µM (titrated, usually from 59.6 µM), usual class: inhibitors; also: nearly all actives have a fitted effect of over 55% in size
Target sequence (A8B2U2 whole entry, looked up): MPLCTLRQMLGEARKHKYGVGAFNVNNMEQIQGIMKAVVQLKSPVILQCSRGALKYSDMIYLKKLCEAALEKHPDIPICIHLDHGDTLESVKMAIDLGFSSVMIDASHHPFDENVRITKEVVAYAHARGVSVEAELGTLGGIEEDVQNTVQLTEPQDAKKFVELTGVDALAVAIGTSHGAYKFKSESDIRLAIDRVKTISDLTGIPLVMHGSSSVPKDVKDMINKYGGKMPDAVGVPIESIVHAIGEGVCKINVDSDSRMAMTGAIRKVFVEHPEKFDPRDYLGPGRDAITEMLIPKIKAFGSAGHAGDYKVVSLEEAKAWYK
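40 nM FBPA preincubated 10 min at RT with compound (up to 57.5 uM final), then substrate plus GAPDH/TPI/NAD/arsenate coupling and diaphorase/resazurin added. Fluorescence read after 20 min at RT, 525/598 nm.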
HCV inhibitor – qHTS Assay for Inhibitors of Hepatitis C Virus (HCV); Huh7.5.1 HCVcc-Cre infection, luciferase reporter, 44 h; Potency, µM (series often up to 41.8 µM), most hits filed as inhibitors; actives 3.4% (n = 340,000)
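Reporter virus HCVcc-Cre (~0.5 moi) infects cells exposed to compound; seeding density 1,000 cells/well with 4 h settling beforehand. Luminescence, 15 sec read, taken 44 h post-infection following a 15 min RT substrate incubation.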
VACV mCherry inh – qHTS for Stage-Specific Inhibitors of Vaccinia Orthopoxvirus: mCherry Reporter Primary qHTS; Vaccinia virus mCherry reporter infection, fluorescence; Potency, µM (doses to about 36.5 µM), actives largely listed as inhibitors; actives 0.63% (n = 310,000); AID 720579, 2013; calls by dose curve; tested in A549 cells; also: nearly all actives have a fitted effect of over 35% in size
Numbers stand for hits; - = inactive; ? = inconclusive; . = no result given; + = active, no number; [ ] = dose if it differs, or a comment. In the library only some 7.5% were active in any assay of this set; here they are far more common. Unless noted, calls follow the shape of the dose curve; as a rule, active = well fitted curve in the direction sought with a large enough effect; inconclusive = small, poorly fitted or top-dose-only effect, or another doubt; inactive = no such curve, though single readings can be large; an effect the other way counts as inactive or inconclusive.

SMILES | HCMV antiviral | VACV Venus inh | FMDV antiviral | Giardia FBPA inh | HCV inhibitor | VACV mCherry inh
C=CCCC(=O)N[C@H]1CC[C@@]23CCCN2C(=O)CCC[C@H]3[C@H]1Cc1ccccc1 | - | . | . | . | . | .
O=C(NCC1CCCO1)c1ccc(Cl)c(NS(=O)(=O)c2ccc(F)cc2)c1 (stereo not given) | - | - | - | . | . | -
COC(=O)c1ccccc1NC(=O)CNC(=O)c1ccc(OC)cc1 | + | - | - | - | - | -
COc1cccc(-c2ncn(CCc3ccccc3OC)c2CC(C)C)c1 | -88.0 | . | . | . | . | .
Cc1c(C(=O)Nc2ccccc2F)cnn1-c1ccccc1 | - | . | - | - | - | .
CC(=O)c1ccc(OCCCOc2cccc3cccnc23)cc1 | - | . | - | - | - | .
CCC1C=CC=CC[C@H](C)[C@@H](O)[C@](C)(O)C(=O)[C@@H](C)[C@H](O)[C@@H](C)C(=O)[C@H](C)[C@@H](O)[C@H](C)C=CC(=O)OC2[C@@H](C)C(CC1)OC1(CC[C@@H](C)C(C[C@H](C)O)O1)[C@@H]2C (stereo not given in full) | . | . | . | . | 0.89µM | .
CCN(CC)CCNc1ncnc2c1sc1nc(N3CCOCC3)c3c(c12)CCCC3 | - | - | - | - | ? | -
Cc1ccc(Cn2cnc3c(cnn3C(C)(C)C)c2=O)cc1 | ? | . | 25µM | - | 11µM | .
Cc1cccc(NC(=O)c2ccc(CNS(=O)(=O)c3ccc4c(c3)C(C)(C)C(=O)N4C)cc2)c1 | - | - | 35.5µM | . | . | -
Cc1ccccc1OCc1nnc(SCC(=O)Nc2ccc3c(c2)oc2ccccc23)n1C | - | . | - | - | ? | .
Cc1cc(O)c(-c2cc(C(=O)NCCc3ccc(S(N)(=O)=O)cc3)[nH]n2)cc1C | ? | - | - | - | ? | -
CCCCN(CC)S(=O)(=O)c1ccc(C(=O)N=c2sc3cc(NC(C)=O)ccc3n2C)cc1 | -72 | - | - | - | ? | -
COc1ccc(-c2cc(NC=O)c3ncc(-c4cccc(C(F)(F)F)c4)n3c2)c(OC)c1 | - | ? | ? | . | . | ?
CC1(C(=O)NCCC#N)CCN1C(=O)Cc1ccc(-c2ccccc2)cc1 (stereo not given) | - | - | - | . | . | -
COc1ccc(C2CC(=O)N(Cc3cccc(C)c3)c3c2c(C)nn3-c2nc(C)cc(C)n2)c(OC)c1 (stereo not given) | - | - | - | . | . | -
COc1ccc(CN2CCCC(C(=O)c3ccc(Cl)cc3)C2)cc1Cn1cccn1 (stereo not given) | - | - | - | - | 10µM | -
N=NC(=O)c1ccccc1Nc1c(O)[nH]c2ccccc12 | - | ? | ? | . | - | -
Cc1cccc(C)c1Nc1nc2ccccc2nc1NS(=O)(=O)c1ccccc1 | - | - | - | . | . | -
O=C(COC(=O)CSc1ccc([N+](=O)[O-])cc1)NCCCc1ccccc1 | - | . | - | . | - | .
CCOC(=O)c1c(C)[nH]c(C)c1S(=O)(=O)N1CCCC(C(=O)NCc2cccc(OC)c2)C1 (stereo not given) | - | - | - | . | . | -
O=C(NCc1cccs1)c1ccc(Cn2c(SCc3ccccc3)nc3cccnc32)cc1 | - | - | - | . | . | -
CN(C)/N=C/c1ccc(Sc2ccc([N+](=O)[O-])cc2[N+](=O)[O-])o1 | ? | - | ? | - | ? | -
COC(=O)c1ccccc1NC(=O)c1ccc2c(c1)OCCO2 | - | - | - | - | 10µM | -
CN(C)CCNc1ncnc2c1sc1nc(N3CCCC3)c3c(c12)CC(C)(C)OC3 | ? | -[7.34 µM] | ? | - | 12.6µM | -[7.34 µM]
SMILES | HCMV antiviral | VACV Venus inh | FMDV antiviral | Giardia FBPA inh | HCV inhibitor | VACV mCherry inh
C[C@H]1CC[C@@]2(C)[C@@H](CC[C@@H]3[C@@H]2CC[C@]2(C)[C@@H](O)CC[C@@H]32)C1 | -100 | - | - | - | - | -
CCc1nc(C)cn1S(=O)(=O)c1ccc(Cl)c(Cl)c1OC | -74.9 | -[7.34 µM] | ? | . | . | -[7.34 µM]
COCCN1CCN(C(=O)c2cnn(-c3nccc(-c4ccccc4F)n3)c2-c2ccco2)CC1 | . | - | - | . | . | -
COc1ccc(N2CC(C)(C)[C@H](CC(=O)Nc3ccccc3)C2=O)cc1 | - | - | - | . | . | -
O=C(CSc1ccsc1[N+](=O)[O-])N1CCN(c2ccccn2)CC1 | -68 | - | - | - | - | ?
Cc1oc(-c2ccccc2)cc1C(=O)NCc1ccncc1 | - | . | - | - | - | .
CCC(CO)Oc1cc(NCc2cc(C)cc(C)c2)c2ncn(C(C)C)c2c1 (stereo not given) | - | - | - | . | 1.6µM | ?
COc1cc2c(=O)c(S(=O)(=O)c3ccc(F)cc3)cn(Cc3ccccc3C)c2cc1OC | - | - | - | . | . | -
CC(CNC(=O)c1ccc(CSc2nc3ccncc3n2Cc2cccc(F)c2)cc1)c1ccccc1 (stereo not given) | -70 | - | ? | . | . | -
CCC(=O)N1c2ccc(S(=O)(=O)NCCc3ccccc3)cc2CC1C (stereo not given) | ? | - | - | - | - | -
O=C(Cn1cccc1C(=O)c1ccccc1)NCCC1=CCCCC1 | -64 | - | - | - | - | -
CC1=CCC2C(=O)N(c3ccccc3OC(=O)c3ccccc3F)C(=O)C2C1 (stereo not given) | - | - | - | - | - | -
Cc1ccc(-c2nnc(SCC(=O)Nc3ccc4c(c3)oc3ccccc34)n2C)c(Cl)c1 | -86 | . | - | - | ? | .
S=C(NCc1ccc(Cl)cc1)Nc1ccccc1 | -66.5 | - | - | - | - | -
COc1ccc(C(=O)NCCNC(C)=O)cc1S(=O)(=O)NCc1ccc(Cl)cc1 | - | . | - | - | - | .
O=C(c1ccc(Cl)cc1)C1CCCN(Cc2cccc3ncccc23)C1 (stereo not given) | - | . | ? | - | 7.94µM | .
C(=N\Nc1ccc2ccccc2n1)/c1ccc2c(c1)OCCO2 | -90 | . | ? | - | - | .
O=C(c1ccc(Cl)cc1)C1CCCN(Cc2cccc3cccnc23)C1 (stereo not given) | - | ? | - | - | ? | ?
NC(=S)N/N=C/C=C/c1ccccc1 | - | 0.794µM | - | - | - | 1µM
O=[N+]([O-])c1ccc(C(O)CN2CCN(C/C=C/c3ccccc3)CC2)cc1 (stereo not given) | - | - | - | - | 13µM | -
CC(C)[C@H](NC(=O)c1ccc([N+](=O)[O-])cc1Cl)C(=O)N1CCN(C/C=C/c2ccccc2)CC1 | - | - | ? | . | 14µM | ?
CC(NC(=O)CSc1nc2c(c(C(F)(F)F)n1)CCc1ccccc1-2)c1ccccc1 (stereo not given) | ? | ? | ? | - | 13µM | -[1.46 µM]
Cn1c(=O)c2c(ncn2CC(=O)OCC(=O)NCc2ccc(F)cc2)n(C)c1=O | -65 | - | - | . | . | -
CCN1CCCC1CNC(=O)c1ccc(Sc2ccc(F)cc2)c([N+](=O)[O-])c1 (stereo not given) | - | - | - | - | 6.3µM | -
Cc1cc(CSc2ccccc2)ccc1NC(=O)c1ccc(Cl)c([N+](=O)[O-])c1 | ? | - | - | - | 7.94µM | -
COc1cc(/C=C2\CC(C(C)(C)C)C/C(=C\c3cc(OC)c(OC)c(OC)c3)C2=O)cc(OC)c1OC (stereo not given) | -98 | . | 14µM | - | 2.5µM | .
O=C(c1ccco1)N1CCN(C(=O)c2cnn(-c3cccc(F)c3)c2C2CCNCC2)CC1 | - | - | - | - | - | -
COc1cc(-c2ccc3ncc(-c4cccc(C(F)(F)F)c4)n3n2)cc(OC)c1OC | -95 | . | . | . | . | .
CCCCNc1cccc2c1S(=O)(=O)N[C@H](CC(C)C)CO2 | - | . | . | . | . | .

Screening results from PubChem BioAssay.
